The text below walks through data of PubChem BioAssay (NCATS).

Structures are written as SMILES. Values without a mark were called inactive. Results filed as inconclusive are left out. Activity calls are given as the source filed them. Unless noted, calls come from the whole dose curve; as a rule, active = well fitted curve in either direction with a large enough effect (not every such curve was filed as active); inconclusive = small, poorly fitted or top-dose-only effect, or another doubt; inactive = flat fitted curve, though single readings scatter.

Test [1] addresses Lysosomal acid glucosylceramidase (Homo sapiens) (UniProt P04062). Put plainly: Glucocerebrosidase-p2 (AID 348; in the data active = potency below about 10 µM; note: potency is the fitted concentration of half-maximal effect). To be noted: purified GBA, blue fluorogenic substrate, 40 min. A digest of the protocol:
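Compounds titrated from 0.6 nM upwards against 0.2 nM enzyme in pH 5.9 citric acid/KH2PO4, taurocholate, tween-20; blue fluorogenic substrate 80 uM, 40 min room temperature, stopped and read Ex 365/Em 440 for AC50.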

Test [2] can be described thus: AP1 Signaling Pathway (AID 357). Note: % is set by controls: 0 for no effect and ±100 for the full control effect. The note with it: ME-180 AP-1-bla reporter, EGF-induced, beta-lactamase ratio, 5 h; at 7.69 µM (top of the series) unless noted. A digest of the protocol: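 In this screen, ME-180 cells in Opti-MEM with 0.5% dialyzed FBS received EC50 EGF and compound titrations for 5 h. AP-1 reporter beta-lactamase was detected via CCF4 ratio, giving AC50 for positive and negative modulators.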

For test [3], the target named is Cytochrome P450 1A2 (Homo sapiens) (UniProt P05177). Put plainly: p450-cyp1a2 (AID 410; calls by dose curve; note: potency is the fitted concentration of half-maximal effect;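 for activity change, negative = inhibition: -100% = full effect of reference inhibitor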). The note with it: recombinant CYP1A2, luciferin-ME demethylation, luminescence; series mostly up to 11.4 µM. A digest of the protocol:
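Human CYP1A2 (20nM) demethylated Luciferin-ME at its Km (100uM) in 100mM KPO4. After 10 min compound preincubation, NADPH regeneration ran the reaction 60 min at room temperature. Luciferin was read by luminescence, normalized to 57 uM furafylline.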

Test [4] in a line: NFAT Signaling Pathway (AID 444).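 Note: carbachol stimulus at about its EC50 of 1 µM final; % is set by controls: 0 for no effect and ±100 for the full control effect.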 To be noted: Jurkat NFAT-bla M1, carbachol, beta-lactamase ratio, 5 h; at 7.69 µM (top of the series) unless noted. In a few lines: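 Jurkat cells carrying an NFAT-driven β-lactamase reporter and co-transfected muscarinic M1 receptor were treated with compound plus carbachol (1 uM final, an EC50 level) for 5 h at 37 °C. CCF4 loading followed for 1 h at RT; 460/530 nm ratio gave %activity.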

A short description of test [5]: Stat Signaling Pathway (AID 446).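 Note: ME-180 cervical cancer cells given 40 pM IL-6 alongside compound; SIE-controlled beta-lactamase reporter measured as 460/530 nm FRET emission ratio; % is set by controls: 0 for no effect and ±100 for the full control effect.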 To be noted: ME-180 SIE beta-lactamase reporter, IL-6 stimulated, 5 h; at 7.69 µM (top of the series) unless noted. A digest of the protocol:
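Reporter line: ME-180 cervical carcinoma, SIE-beta-lactamase. Treatment: compound with 40 pM IL-6, 5 hrs, 37 C, in low-serum OPTI-MEM with 10 mM HEPES pH 7.3. Detection: 460/530 nm fluorescence.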

Test [6] has as its target Glucocorticoid receptor (Homo sapiens) (UniProt P04150). In words: GR-GFP Redistribution (AID 450;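 active = compounds whose dose series gives a full or clear partial fitted curve of increased nuclear translocation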; note: potency is the fitted concentration of half-maximal effect). To be noted: U2OS GR-GFP nuclear translocation, laser cytometry, 2 h.
The target is the same in test [7]. In words: GR-EFC Redistribution (AID 451; calls by dose curve; note: potency is the fitted concentration of half-maximal effect). The note with it: CHO-K1 GR-EFC translocation, beta-gal luminescence, 2 h. In a few lines: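 CHO-K1 cells stably expressing nuclear-localized β-gal enzyme acceptor and GR fused C-terminally to the enzyme donor fragment; ligand-driven nuclear translocation restores β-gal by complementation. Compounds titrated up to 46 uM final, 2 h at 37 °C; luminescence read.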

For test [8], the target named is Mitogen-activated protein kinase 10 (Mus musculus) (UniProt Q61831). In words: JNK3 AlphaScreen Assay (AID 530).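 Note: kinase came from lysate of stimulated human HepG2 cells; signal reports phosphorylation of biotinylated GST-cJun 1-79 at Ser73 with 10 µM ATP; % is set by controls: 0 for no effect and ±100 for the full control effect.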 To be noted: JNK3 lysate, c-Jun phosphorylation; series mostly up to 11.4 µM. In a few lines:
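JNK3 came from HepG2 lysates pre-activated with IL-1beta and TNF-alpha and phosphorylated biotinylated GST-cJun (1-79) at 10 uM ATP, pH 7.6, room temperature. Compounds were titrated. AlphaScreen signal used anti-phospho-cJun (Ser73) antibody.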
(Alpha assays give light when donor and acceptor beads are brought close together.)

In test [9] the target is 3',5'-cyclic-AMP phosphodiesterase 4B (Homo sapiens) (UniProt Q07343). Put plainly: qHTS Assay for Inhibitors of PDE-IV (AID 607; active = well fitted activation curve with a large enough effect in the main read-out, with a control signal flat, not every such curve was filed as active; note: % of control where 0% means no effect). The note with it: HEK293 ACTOne CNG channel cells, membrane potential fluorescence; series mostly up to 22.9 µM. A digest of the protocol:
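Cell-based read-out of cAMP via a modified cyclic nucleotide-gated channel and membrane potential dye (535/590 nm) in HEK293 cells expressing PDE4 endogenously. Compounds tested up to 22.9 uM final; 100 uM RO 20-1724 reference.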
Background: Quantitative high-throughput screening tests each substance at several concentrations.

For test [10], the target named is Cytochrome P450 2C19 (Homo sapiens) (UniProt P33261). In words: qHTS Assay for Inhibitors and Substrates of Cytochrome P450 2C19 (AID 899; active = well fitted inhibition curve with a large enough effect; note: nearly all actives have a fitted effect of over 60% in size; note: potency is the fitted concentration of half-maximal effect). The note with it: recombinant CYP2C19, luciferin-H EGE luminescence; series mostly up to 11.4 µM. In a few lines: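 Human CYP2C19 (5nM) with Luciferin-H EGE at 10uM (its KM) in 50mM KPO4 was preincubated with compound for 10 min at 37C. NADPH regeneration started a 60 min 37C reaction. Luciferin was read by luminescence, normalized to 57uM ketoconazole.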
Chain of Cytochrome P450 2C19 (Homo sapiens) (P33261 whole entry, looked up): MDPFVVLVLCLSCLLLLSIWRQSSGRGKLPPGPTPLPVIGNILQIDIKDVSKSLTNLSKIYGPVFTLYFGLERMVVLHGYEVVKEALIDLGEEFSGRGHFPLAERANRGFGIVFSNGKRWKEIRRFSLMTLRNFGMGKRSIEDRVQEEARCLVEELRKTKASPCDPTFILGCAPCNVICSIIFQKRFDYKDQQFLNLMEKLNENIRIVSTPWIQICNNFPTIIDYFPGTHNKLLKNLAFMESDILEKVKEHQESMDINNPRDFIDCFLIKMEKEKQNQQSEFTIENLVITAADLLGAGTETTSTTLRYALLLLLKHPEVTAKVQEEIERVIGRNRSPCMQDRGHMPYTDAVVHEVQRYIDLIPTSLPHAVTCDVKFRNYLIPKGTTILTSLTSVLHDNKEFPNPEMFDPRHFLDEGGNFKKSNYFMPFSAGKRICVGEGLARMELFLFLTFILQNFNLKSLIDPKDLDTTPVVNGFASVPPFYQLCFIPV

Chain of 3',5'-cyclic-AMP phosphodiesterase 4B (Homo sapiens) (Q07343 whole entry, looked up): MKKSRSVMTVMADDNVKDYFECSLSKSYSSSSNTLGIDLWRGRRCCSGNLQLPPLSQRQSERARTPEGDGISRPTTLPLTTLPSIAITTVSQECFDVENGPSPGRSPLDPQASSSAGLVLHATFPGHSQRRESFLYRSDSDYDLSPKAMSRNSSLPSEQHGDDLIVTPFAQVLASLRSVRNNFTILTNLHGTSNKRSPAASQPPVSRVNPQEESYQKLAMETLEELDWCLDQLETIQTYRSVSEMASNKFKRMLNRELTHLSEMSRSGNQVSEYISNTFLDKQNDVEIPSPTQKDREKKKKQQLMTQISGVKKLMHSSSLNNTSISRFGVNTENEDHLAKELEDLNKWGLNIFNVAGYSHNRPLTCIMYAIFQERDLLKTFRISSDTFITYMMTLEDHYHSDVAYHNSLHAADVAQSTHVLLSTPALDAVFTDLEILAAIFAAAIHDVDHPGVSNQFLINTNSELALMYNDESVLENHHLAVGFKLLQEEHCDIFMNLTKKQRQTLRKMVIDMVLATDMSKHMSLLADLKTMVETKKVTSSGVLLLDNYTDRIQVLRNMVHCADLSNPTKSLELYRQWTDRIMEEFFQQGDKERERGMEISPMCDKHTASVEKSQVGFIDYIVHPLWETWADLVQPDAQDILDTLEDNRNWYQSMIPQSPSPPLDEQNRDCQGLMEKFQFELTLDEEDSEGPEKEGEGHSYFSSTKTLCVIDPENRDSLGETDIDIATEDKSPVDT
Chain of Glucocorticoid receptor (Homo sapiens) (P04150 whole entry, looked up, the tested form may be a part): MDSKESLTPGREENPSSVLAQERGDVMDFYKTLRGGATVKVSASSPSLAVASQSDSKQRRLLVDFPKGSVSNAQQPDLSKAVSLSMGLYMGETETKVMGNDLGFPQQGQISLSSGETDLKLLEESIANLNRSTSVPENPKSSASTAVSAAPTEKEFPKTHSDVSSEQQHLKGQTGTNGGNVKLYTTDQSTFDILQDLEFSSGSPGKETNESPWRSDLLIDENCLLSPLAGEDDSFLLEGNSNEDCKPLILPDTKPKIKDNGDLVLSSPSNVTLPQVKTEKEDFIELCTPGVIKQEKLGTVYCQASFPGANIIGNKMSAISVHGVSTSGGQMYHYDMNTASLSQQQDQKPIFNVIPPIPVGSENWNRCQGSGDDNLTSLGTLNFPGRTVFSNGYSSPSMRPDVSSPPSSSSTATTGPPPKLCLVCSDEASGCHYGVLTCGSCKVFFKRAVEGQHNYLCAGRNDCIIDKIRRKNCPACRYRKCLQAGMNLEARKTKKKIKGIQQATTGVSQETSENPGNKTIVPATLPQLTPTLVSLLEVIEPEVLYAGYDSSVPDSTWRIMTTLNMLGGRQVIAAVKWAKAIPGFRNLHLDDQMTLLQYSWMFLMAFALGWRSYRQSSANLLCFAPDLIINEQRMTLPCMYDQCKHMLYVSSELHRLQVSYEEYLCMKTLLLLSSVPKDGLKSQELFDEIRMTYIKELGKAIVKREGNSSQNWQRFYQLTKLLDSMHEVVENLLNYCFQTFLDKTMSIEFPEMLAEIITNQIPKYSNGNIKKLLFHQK
Chain of Cytochrome P450 1A2 (Homo sapiens) (P05177 whole entry, looked up): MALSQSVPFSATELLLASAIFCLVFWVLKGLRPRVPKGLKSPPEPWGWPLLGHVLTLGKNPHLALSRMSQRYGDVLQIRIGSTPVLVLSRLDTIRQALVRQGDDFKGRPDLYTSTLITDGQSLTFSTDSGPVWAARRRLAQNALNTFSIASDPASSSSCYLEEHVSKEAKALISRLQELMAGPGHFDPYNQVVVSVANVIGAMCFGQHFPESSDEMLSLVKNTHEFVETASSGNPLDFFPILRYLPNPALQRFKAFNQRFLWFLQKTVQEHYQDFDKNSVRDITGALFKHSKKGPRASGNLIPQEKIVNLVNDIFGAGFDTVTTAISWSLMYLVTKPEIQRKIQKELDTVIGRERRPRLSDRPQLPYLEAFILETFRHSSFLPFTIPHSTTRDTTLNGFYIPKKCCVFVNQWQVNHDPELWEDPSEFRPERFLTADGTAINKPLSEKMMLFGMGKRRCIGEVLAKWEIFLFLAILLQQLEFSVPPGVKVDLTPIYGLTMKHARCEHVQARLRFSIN
Chain of Lysosomal acid glucosylceramidase (Homo sapiens) (P04062 whole entry, looked up): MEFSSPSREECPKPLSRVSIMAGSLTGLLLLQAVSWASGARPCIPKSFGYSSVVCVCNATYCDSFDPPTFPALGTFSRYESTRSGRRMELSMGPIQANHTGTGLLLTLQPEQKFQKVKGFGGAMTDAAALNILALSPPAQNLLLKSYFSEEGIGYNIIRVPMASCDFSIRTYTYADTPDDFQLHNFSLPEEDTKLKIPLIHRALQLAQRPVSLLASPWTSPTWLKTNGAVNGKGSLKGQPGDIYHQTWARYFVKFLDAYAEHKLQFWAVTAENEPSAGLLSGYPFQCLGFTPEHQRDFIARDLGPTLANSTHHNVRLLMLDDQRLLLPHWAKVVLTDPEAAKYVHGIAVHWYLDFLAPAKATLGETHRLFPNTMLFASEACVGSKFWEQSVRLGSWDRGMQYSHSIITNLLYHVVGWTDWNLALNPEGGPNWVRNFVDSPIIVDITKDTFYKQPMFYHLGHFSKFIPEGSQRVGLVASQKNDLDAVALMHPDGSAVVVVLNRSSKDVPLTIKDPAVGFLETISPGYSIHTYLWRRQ

As to `O=C(O)CCSCc1ccccc1`, the Potency in [1] was more than 11.4 µM; in test [6] it was more than 46 µM; in test [7], more than 9.22 µM. Further, the activity change, negative = inhibition in test [2] was 4.81%; in test [4] it was -0.126%. Besides, the Potency entry in test [3], in test [8], in [9] and in test [10] was “inactive” each time. In addition, the activity, negative = inhibition in test [5] was -0.355%.
Take `Cc1ccc(S(=O)(=O)N2CCC(C(=O)O)(c3ccccc3)CC2)cc1`: the results for the Potency in test [1], in test [6] and in [7] were more than 11.4 µM, more than 46 µM and more than 9.22 µM, respectively. The activity change, negative = inhibition in [2] was 0.56%; in [4] it was 2.33%. In addition, the Potency result in test [3], in test [8], in [9] and in [10] was “inactive” in each case. The activity, negative = inhibition in test [5] is -9.97%.
As to `OC[C@@H]1O[C@@H](O)[C@H](N=Cc2ccc3c(c2)OCO3)[C@@H](O)[C@@H]1O`, the figures for the Potency in test [1], in [6] and in [7] were more than 11.4 µM, more than 46 µM and more than 9.22 µM, respectively. In addition, the activity change, negative = inhibition in [2] is 5.99%; in test [3], -24.4% [at 2.29 µM]; in test [4], 3.26%. In [5], the activity, negative = inhibition was 2.95%. For the same compound, the Potency entry in [8], in test [9] and in test [10] was “inactive” each time.
As for `CN1CCc2[nH]nc(-c3n[nH]c4c3CN(C)CC4)c2C1`, the Potency in [1] is more than 11.4 µM; in [6], more than 46 µM; in test [7], more than 9.22 µM. The values for the activity change, negative = inhibition in [2] and in [4] were 3.96% and 4.1%, respectively. In addition, the Potency entry in test [3], in test [8], in [9] and in test [10] was “inactive” throughout. The activity, negative = inhibition in test [5] is 2.92%.
Take `O=C(SCc1cccc2ccccc12)c1ccc(Cl)cc1`: the Potency in [1] was more than 11.4 µM; in [3] it was 0.794 µM (active); in test [6], more than 46 µM; in test [7], more than 9.22 µM; in [10], 1.58 µM (active). Also, the activity change, negative = inhibition is 9.24% in test [2] and -5.94% in [4]. The activity, negative = inhibition in [5] was 7%. Further, the Potency result in test [8] and in test [9] was “inactive” in each case.
For the compound `O=C(O)C(Cc1cccs1)C(=O)O`, the Potency in [1] was more than 11.4 µM; in test [6] it was more than 46 µM; in test [7], more than 9.22 µM. Also, the activity change, negative = inhibition was 7.58% in test [2], -2.1% [at 2.29 µM] in [3] and 8.62% in [4]. Further, the activity, negative = inhibition in [5] is 0.541%. Also, the Potency result in test [8], in test [9] and in [10] was “inactive” each time.
For the compound `N#CC(C#N)=CNCCN1CCN(C=C(C#N)C#N)CC1`, the Potency in test [1] is more than 11.4 µM; in [6] it was more than 46 µM; in test [7] it was more than 9.22 µM. The activity change, negative = inhibition in test [2] is 2.96%; in test [3], -15.5% [at 2.29 µM]; in [4], 2.39%. Also, the activity, negative = inhibition in test [5] is 3.44%. Also, the Potency entry in [8], in test [9] and in test [10] was “inactive” each time.
Regarding `Clc1ccccc1C(Nc1ncccn1)Nc1ncccn1`, the figures for the Potency in [1], in test [6] and in [7] were more than 11.4 µM, more than 46 µM and more than 9.22 µM, respectively. Further, the activity change, negative = inhibition in test [2] is 4.25%; in [4], 3.12%. The Potency result in test [3], in test [8], in test [9] and in test [10] was “inactive” each time. The activity, negative = inhibition in test [5] is 3.77%.
In the case of `O=C(O)C1CC2(C1)CC(C(=O)O)C2` (stereo not given), the Potency in [1] is more than 11.4 µM; in test [6], more than 46 µM; in test [7], more than 9.22 µM. Further, the activity change, negative = inhibition is 1.62% in test [2], -6.3% [at 2.29 µM] in test [3] and 10.7% in [4]. For the same compound, the activity, negative = inhibition in [5] was 12.7%. The Potency entry in test [8], in test [9] and in [10] was “inactive” each time.
Take `CN1CCc2nc(N)nc(-c3nc(N)nc4c3CN(C)CC4)c2C1`: the Potency was more than 11.4 µM in test [1], more than 46 µM in test [6] and more than 9.22 µM in test [7]. The activity change, negative = inhibition in test [2] was 1.73%; in test [3] it was -3.9% [at 2.29 µM]; in [4], 7.63%. Besides, the activity, negative = inhibition in test [5] is 4.69%. The Potency result in test [8], in test [9] and in [10] was “inactive” in each case.
Regarding `C[C@@H]1O[C@@H](O)[C@@H](O)[C@H](O)[C@H]1O`, the Potency is more than 11.4 µM in test [1], more than 46 µM in test [6] and more than 9.22 µM in [7]. Besides, the activity change, negative = inhibition in test [2] is -1.53%; in [4], 13.9%. Also, the Potency result in test [3], in test [8], in test [9] and in test [10] was “inactive” each time. The activity, negative = inhibition in test [5] is 6.79%.
Consider `Nc1c(S(N)(=O)=O)cc(S(N)(=O)=O)cc1S(N)(=O)=O`, for which the Potency in [1] is more than 11.4 µM; in [6], more than 46 µM; in [7], more than 9.22 µM. Besides, the values for the activity change, negative = inhibition in test [2] and in [4] were 2.78% and 7.97%, respectively. Moreover, the Potency result in test [3], in test [8], in test [9] and in [10] was “inactive” in each case. The activity, negative = inhibition in [5] is 1.94%.
As to `O=C(CC1(O)CCCCC1)OC1CCCC1`, the Potency was more than 11.4 µM in test [1], more than 46 µM in test [6], more than 9.22 µM in [7] and 1.58 µM (active) in test [10]. Moreover, the figures for the activity change, negative = inhibition in test [2] and in test [4] were 8.55% and 16.8%, respectively. Also, the Potency entry in test [3], in test [8] and in [9] was “inactive” each time. Besides, the activity, negative = inhibition in [5] was 4.14%.
With `Cc1ccc([C@@]2(C)CC/C(=N/N=C3\CC[C@](C)(c4ccc(C)c(C)c4)c4cc(C)c(C)cc43)c3cc(C)c(C)cc32)cc1C`, the Potency in test [1] is more than 11.4 µM; in test [6], more than 46 µM; in test [7], more than 9.22 µM. Moreover, the results for the activity change, negative = inhibition in [2] and in [4] were 5.94% and 7.12%, respectively. The Potency entry in [3], in test [8], in test [9] and in test [10] was “inactive” throughout. For the same compound, in [5], the activity, negative = inhibition is 4.03%.
Take `N=C(N)CCNC(=O)[C@@H]1CCC(N)=N1`: the Potency in test [1] was more than 11.4 µM; in test [6] it was more than 46 µM; in test [7] it was more than 9.22 µM. Besides, the activity change, negative = inhibition in test [2] was 4.22%; in test [3], -3.4% [at 2.29 µM]; in test [4], 3.47%. For the same compound, the activity, negative = inhibition in test [5] is 1.16%. Moreover, the Potency entry in [8], in [9] and in test [10] was “inactive” each time.
